Hits are enriched below; roughly 3% of the tested compounds scored in any of these assays.
NALP1 inh: NALP1 inflammasome inhibitors in reconstituted yeast, colorimetric, S. cerevisiae, triplicate retest; inhibition, % at 10 µM; S. cerevisiae NALP1/ASC/caspase-1 growth, X-gal OD620, 72 h; 0.61% of 280,000 active; AID 2071, 2009; in the data active = inhibition mostly above about 24%, no sharp cut-off; inactive = mostly below about 32%
Bfl-1 A1 inh: caspase 3/7 activation in MEF A1-2A-BIM cells, primary screen, A1 inhibitor project, cell-based, luminescence, HTS | 0.066% of 330,000 active | caspase activation, % (concentration not given with the values) | Caspase-Glo 3/7 luminescence, 3 h; percent of clofoctol response, vehicle zero;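 active = over half of replicate activation scores above 10%, or exactly half above 10 with the replicate mean above 10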
NALP3 yeast inh: NALP3 inflammasome inhibitors in reconstituted yeast, primary screen, luminescence, uHTS; Yeast reconstituted NLRP3/ASC/caspase-1, beta-gal luminescence, 24 h; inhibition, % at 10 µM; 0.39% of 330,000 active; AID 2825, 2010;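 active = inhibition of 50% or more; inactive = inhibition below 50%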
CHT block: inhibitors of human choline transporter CHT; B-score at 10 µM; High affinity choline transporter 1 (Homo sapiens), Q9GZV3; CHT-expressing cells, membrane potential dye, choline response; hits give low values; 0.86% of 310,000 active;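 active = B-score over 3 SD under the library average, and starting fluorescence ratio not unusually high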;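 also: choline stimulus applied at its EC90 after an EC20 pre-addition; B-score computed on integrated fluorescence ratio after choline addition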
Target sequence (Q9GZV3 whole entry, looked up): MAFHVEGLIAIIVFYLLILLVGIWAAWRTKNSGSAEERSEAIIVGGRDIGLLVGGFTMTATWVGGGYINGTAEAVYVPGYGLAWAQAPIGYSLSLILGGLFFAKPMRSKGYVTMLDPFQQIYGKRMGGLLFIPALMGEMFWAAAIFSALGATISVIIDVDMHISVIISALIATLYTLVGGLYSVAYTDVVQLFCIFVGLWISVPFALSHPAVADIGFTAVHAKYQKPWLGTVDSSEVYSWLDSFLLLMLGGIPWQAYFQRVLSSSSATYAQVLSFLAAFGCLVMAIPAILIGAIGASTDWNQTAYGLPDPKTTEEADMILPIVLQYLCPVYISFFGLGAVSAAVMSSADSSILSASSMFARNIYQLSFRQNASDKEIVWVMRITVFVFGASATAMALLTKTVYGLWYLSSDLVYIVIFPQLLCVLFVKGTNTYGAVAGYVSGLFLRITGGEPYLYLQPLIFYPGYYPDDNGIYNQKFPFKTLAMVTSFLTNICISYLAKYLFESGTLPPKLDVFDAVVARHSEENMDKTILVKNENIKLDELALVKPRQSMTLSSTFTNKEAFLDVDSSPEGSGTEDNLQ
CHT allo act: CHT positive allosteric modulators, primary screen, cell-based, membrane potential dye, choline EC20. B-score at 10 µM. High affinity choline transporter 1 (Homo sapiens), Q9GZV3. 0.49% of 310,000 active. CHT-expressing cells; hits give high values; LV-AA mutant CHT in HEK293 cells. AID 488977, 2010;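 active = initial fluorescence not abnormally high and integrated response B-score, plate-corrected, over 3 SD above library mean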
SUMO Mot1 rescue: yeast Mot1-301 growth rescue at high temperature, primary screen, SUMOylation pathway inhibitor project, S. cerevisiae, ATP luminescence, 38.5C; growth rescue, % at 18.8 µM; 1% of 320,000 active; S. cerevisiae Mot1-301 growth rescue; percent above DMSO median, 100 means doubled;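 active = every valid replicate shows activation above 250% relative to neutral control wells; inactive = the rest, any valid replicate at or below 250%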
CHT activ conf: CHT activators, confirmation, cell-based, membrane potential dye, duplicate | shares compounds with CHT allo act | CHT-expressing cells, membrane potential dye fluorescence (FDSS); % of choline EC20–EC90 response window; HEK293 expressing CHT LV-AA mutant; choline added at its EC20 | activation, % at 10 µM | 91% of 2,500 active | AID 504833, 2011;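 active = primary screen active, with duplicate mean activation above negative control mean plus 3 SD, cut at about 11% in these data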
HEK293 MP dye: membrane potential response in parental HEK293 cells, counter-screen for CHT activator project, cell-based, membrane potential dye; shares compounds with CHT allo act; membrane potential dye fluorescence (FDSS); measured after EC20 choline addition; ratio readout change at 10 µM, hits read low; 62% of 2,500 active; AID 623908, 2012;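 active = duplicate-averaged ratio beyond 3 SD from buffer wells, up or down, though filed actives are nearly all decreases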
Hits are given with their value; i = inactive; nt = no result given.

SMILES | NALP1 inh | Bfl-1 A1 inh | NALP3 yeast inh | CHT block | CHT allo act | SUMO Mot1 rescue | CHT activ conf | HEK293 MP dye
CCOC(=O)c1ccccc1NC(=O)COC(=O)c1ccccc1C(=O)N(C)c1ccccc1 | nt | i | i | i | i | i | nt | nt
Cc1cccn2c(Nc3ccccc3)c(-c3ccccn3)nc12 | i | i | i | i | i | i | 40.7 | -24.6
CCN1CCc2c(sc(NC(=O)c3ccc(S(=O)(=O)N(C)CC4CCCO4)cc3)c2C(N)=O)C1 (configuration not stated) | i | i | i | i | i | i | 68.8 | -37.8
Cc1ccc(O)c(C(=O)c2cnn(C(=O)Cc3csc(C)n3)c2)c1 | i | i | i | i | i | i | 37 | -43
CCN(CC)CCCCNc1ncc2cc(-c3cc(OC)cc(OC)c3)c(NC(=O)NC(C)(C)C)nc2n1 | i | i | i | i | 6.7 | 277 | 47 | -23
Cc1ccc(S(=O)(=O)N2CCCC2)cc1C(=O)NCCOc1ccccc1 | nt | i | i | nt | nt | i | nt | nt
c1ccc(CN2CCN(c3nc(NCc4ccco4)c4ccccc4n3)CC2)cc1 | i | i | i | i | 6.4 | i | 26 | -53
CN(Cc1ccccc1)C(=O)c1[nH]cnc1C(=O)N[C@@H](CCCCNC(=O)OC(C)(C)C)C(=O)OC(C)(C)C | i | i | i | i | 10.8 | i | 20.0 | i
CCN(CC)CCCNC1=C(Cl)C(=O)c2ccccc2C1=O | i | i | i | i | i | i | 61 | -54
COc1ccc(/C=N/Nc2ccccn2)cc1O | i | i | i | i | i | i | 35 | -48
Cc1ccc(C(=O)N2CC(C)OC(C)C2)cc1[N+](=O)[O-] (configuration not stated) | i | i | i | i | i | i | nt | nt
CCN(Cc1ccncc1)C(=O)c1cc(COc2ccc(OC)cc2Cl)on1 | i | i | i | i | i | i | nt | nt
CCn1cnc2cc(NCc3ccncc3)ccc21 | i | i | i | i | i | i | 49 | -38
COc1ccc(NS(=O)(=O)c2ccc(C)cc2)c([N+](=O)[O-])c1 | i | i | i | i | i | i | nt | nt
CCc1ccc(NC(=O)CSc2nc3ccccc3c(=O)n2CCCN2CCC(C)CC2)cc1 | i | i | i | i | i | i | 17 | i
Cc1ccc(OCC(=O)Nc2cccc(-c3nnc(-c4ccccc4)o3)c2)cc1 | i | i | i | i | i | i | nt | nt
CCOC(=O)c1c(CN2CCN(C)CC2)n(C)c2cc(Br)c(OC)cc12 | i | i | i | i | i | i | 38.7 | -55.2
Cc1cc(C)nc(-n2nc(C)c3c(C(F)(F)F)cc(=O)[nH]c32)n1 | nt | i | i | i | i | nt | nt | nt
CC(C)C(=O)N1CCN(c2cc(N3CCN(C)CC3)c(F)cc2[N+](=O)[O-])CC1 | i | i | i | i | 7.9 | i | 45 | -49
CCCC(C(=O)NC1CCCCC1)N(Cc1ccco1)C(=O)CNS(=O)(=O)c1ccccc1 (configuration not stated) | i | i | i | i | 8.42 | i | 33.3 | i
Cc1cccc2c(=O)cc(C)n(CC(=O)N3CCOCC3)c12 | i | i | i | i | 10 | i | 47 | i
CCc1ccccc1NC(=O)Cn1c(=O)n(-c2ccc(CC(=O)NCC3CCCO3)cc2)c(=O)c2ccccc21 (configuration not stated) | i | i | i | i | i | i | nt | nt
CC(C)(C)OC(=O)NCCCC[C@H](NC(=O)c1nc[nH]c1C(=O)NCc1ccccc1)C(=O)OC(C)(C)C | i | i | i | i | i | i | nt | nt
O=C(c1ccco1)N1CCN(Cc2nnnn2C2CCCCC2)CC1 | i | i | i | i | i | i | nt | nt
Cc1cc(C)c2[nH]c(=O)c(C(c3nnnn3CC3CCCO3)N3CCCC(C)C3)cc2c1 (configuration not stated) | i | i | i | i | 7.28 | i | i | i
SMILES | NALP1 inh | Bfl-1 A1 inh | NALP3 yeast inh | CHT block | CHT allo act | SUMO Mot1 rescue | CHT activ conf | HEK293 MP dye
Cc1cc(C)c2c(n1)nn1c(NCCOCCO)cc(C)nc21 | i | i | i | i | 8.53 | i | 74.9 | -62.5
CCc1nnc(NC(=O)CSc2nnc3nc(C)cc(C)n23)s1 | i | i | i | i | 8.5 | i | 52 | -61
CCC(C)(C)n1nnnc1C(c1cccc(C#N)c1)N1CCN(c2cccc(C)c2C)CC1 (configuration not stated) | i | i | i | i | i | i | 26 | i
COc1ccc(N(CC(=O)Nc2ccc(C)cn2)S(=O)(=O)c2c(C)noc2C)cc1 | i | i | i | i | 6.6 | i | i | i
CCOc1ccc2[nH]c(C)c(CN3CCCCC3)c(=O)c2c1 | i | i | i | i | 7.6 | i | 47 | -34
COc1cccc(NC(=O)c2ccc(N3C(=O)C4CCC(C)CC4C3=O)cc2)c1 (configuration not stated) | i | i | i | i | i | i | nt | nt
Cc1cc(C)c(CN2CCN(C(=O)Cn3cnc4c(OCc5ccccc5)ncnc43)CC2)c(C)c1 | nt | i | i | nt | nt | i | nt | nt
COc1ccc(NC(=O)CSc2nnc(NC(=O)C3CCC3)s2)c(OC)c1 | i | i | i | i | i | i | nt | nt
O=S(=O)(Nc1ccc(-c2csc(-c3ccccc3)n2)cc1)c1ccc(F)cc1 | i | i | i | i | i | i | nt | nt
Cc1cc(C)[n+](Cc2ccccc2)cc1C(N)=O | nt | i | i | i | i | i | nt | nt
COc1ccc(OC)c(C(c2nnnn2CC2CCCO2)N2CCN(C)CC2)c1 (configuration not stated) | i | i | i | i | i | i | nt | nt
Cc1coc2c(C)c3oc(=O)c(CCC(=O)NCCCn4ccnc4)c(C)c3cc12 | i | i | i | i | i | i | nt | nt
CCOC(=O)CSc1nc2sc3c(c2c(=O)n1C1CCCCC1)CCN(C)C3 | i | i | i | i | 8.1 | i | 27 | -29

High-throughput results (PubChem)
